About 79,000 compounds went through this panel and 15% of them were active in at least one assay; those are over-represented in the sample as a whole. Unmarked numbers belong to inactive results. Activity calls are given as the source filed them. No stated cut-off is given here; in the data, active means growth inhibition above about 70%; inactive means the rest.

The nature of assay [1]: NCI Yeast Anticancer Drug Screen. Data for the rad50 strain (AID 155).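 Further: 0% = growth of vehicle-only cultures of the same strain.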 Particulars: S. cerevisiae rad50 strain growth inhibition, hits give high values. In short, it runs like this: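 Compounds were tested on a yeast strain with an engineered DNA damage repair alteration; the reported value is growth inhibition normalised to vehicle treatment.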
Assay [2] can be described thus: NCI Yeast Anticancer Drug Screen. Data for the mec2-1 strain (AID 157). Particulars: S. cerevisiae mec2-1 strain, hits give high values. In short, it runs like this: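 Cells of the genetically defined mec2-1 yeast strain are incubated with test compound. Inhibition of growth is calculated against vehicle-treated controls.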
Assay [3] is described as follows: NCI Yeast Anticancer Drug Screen. Data for the sgs1 mgt1 strain (AID 161).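 Further: 0% = growth of cultures given vehicle only.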 The settings on record: S. cerevisiae sgs1 mgt1 strain, hits give high values. In short, it runs like this: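 Mutant yeast exposed to compound; growth scored against vehicle-only wells.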
The nature of assay [4]: NCI Yeast Anticancer Drug Screen. Data for the cln2 rad14 strain (AID 165).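 Further: 0% = growth equal to vehicle treated cultures.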 Particulars: S. cerevisiae cln2 rad14 strain, hits give high values. In short, it runs like this:
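The screen exposed genetically defined yeast (cln2 rad14) to test compounds and scored growth inhibition relative to vehicle-treated controls.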

The nature of assay [5]: NCI Yeast Anticancer Drug Screen. Data for the bub3 strain (AID 167). The settings on record: S. cerevisiae bub3 mutant strain, hits give high values. In short, it runs like this:
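Growth of a checkpoint-deficient yeast mutant is measured after compound exposure. Values represent inhibition relative to vehicle.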

A short description of assay [6]: NCI Yeast Anticancer Drug Screen. Data for the mlh1 rad18 strain (AID 175). Particulars: S. cerevisiae mlh1 rad18 strain growth inhibition, hits give high values. In short, it runs like this:
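Compound-treated yeast growth, normalised to vehicle controls. Strain bears defined DNA repair mutations.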

Setting [7] is: at 5.0 µM (retest, dose inferred, filed as 0.5).
Where [8] appears, read: at 50.0 µM (retest, dose inferred, filed as 5.0).

Regarding `Cc1ccccc1C(CC(=O)O)C(C)c1ccccc1` (configuration not stated), the growth inhibition in assay [1] (setting [7]) is 14%; in assay [1] (setting [8]), 53%; in assay [1] (at 50.0 µM), 20.5%; in assay [2] (setting [7]), 18%; in assay [2] (setting [8]) it was 53%; in assay [2] (at 50.0 µM), 88.8% (active). For the same compound, the growth inhibition in assay [3] (setting [7]) is 9%; in assay [3] (setting [8]), 66%; in assay [3] (at 50.0 µM) it was 77.9% (active); in assay [4] (setting [7]), 13%; in assay [4] (setting [8]), 60%; in assay [4] (at 50.0 µM), 73.2% (active). In addition, the growth inhibition in assay [5] (setting [7]) is 32%; in assay [5] (setting [8]), 80% (active); in assay [5] (at 50.0 µM) it was 97.2% (active); in assay [6] (setting [7]), 12%; in assay [6] (setting [8]) it was 45%; in assay [6] (at 50.0 µM) it was 86.2% (active).
Turning to `N#C/C(=C/c1ccc([N+](=O)[O-])o1)c1ccccc1`, the growth inhibition was -6% in assay [1] (setting [7]); -7% in assay [1] (setting [8]); 75.8% (active) in assay [1] (at 50.0 µM); -19% in assay [2] (setting [7]); -7% in assay [2] (setting [8]); -20.1% in assay [2] (at 50.0 µM). The growth inhibition is -6% in assay [3] (setting [7]); -1% in assay [3] (setting [8]); 27.9% in assay [3] (at 50.0 µM); 12% in assay [4] (setting [7]); 23% in assay [4] (setting [8]); 32.8% in assay [4] (at 50.0 µM). Besides, the growth inhibition is -4% in assay [5] (setting [7]); -2% in assay [5] (setting [8]); -13.7% in assay [5] (at 50.0 µM); -21% in assay [6] (setting [7]); 21% in assay [6] (setting [8]); 5.9% in assay [6] (at 50.0 µM).
Regarding `Nc1ccc(C(=O)NN2C(=O)C(Cl)C2c2cc(Br)cc(Br)c2O)cc1` (configuration not stated), the growth inhibition in assay [1] (setting [7]) is -3%; in assay [1] (setting [8]) it was 64%; in assay [1] (at 50.0 µM), 96.2% (active); in assay [2] (setting [7]), -12%; in assay [2] (setting [8]), 80% (active); in assay [2] (at 50.0 µM), 94.2% (active). Further, the growth inhibition in assay [3] (setting [7]) is -3%; in assay [3] (setting [8]) it was 91% (active); in assay [3] (at 50.0 µM), 93.7% (active); in assay [4] (setting [7]), -20%; in assay [4] (setting [8]) it was 76% (active); in assay [4] (at 50.0 µM), 89% (active). In addition, the growth inhibition was 10% in assay [5] (setting [7]); 54% in assay [5] (setting [8]); 98.2% (active) in assay [5] (at 50.0 µM); 5% in assay [6] (setting [7]); 85% (active) in assay [6] (setting [8]); 94.7% (active) in assay [6] (at 50.0 µM).
With `CCN(CC)C(=S)N/N=C(\C)c1cccc(C)n1`, the growth inhibition in assay [1] (setting [7]) is 84% (active); in assay [1] (setting [8]), 100% (active); in assay [1] (at 50.0 µM) it was 88.7% (active); in assay [2] (setting [7]), 82% (active); in assay [2] (setting [8]) it was 99% (active); in assay [2] (at 50.0 µM) it was 91.7% (active). Further, the growth inhibition in assay [3] (setting [7]) was 62%; in assay [3] (setting [8]), 99% (active); in assay [3] (at 50.0 µM) it was 85.3% (active); in assay [4] (setting [7]), 82% (active); in assay [4] (setting [8]) it was 99% (active); in assay [4] (at 50.0 µM), 89.4% (active). The growth inhibition is 87% (active) in assay [5] (setting [7]); 99% (active) in assay [5] (setting [8]); 88.9% (active) in assay [5] (at 50.0 µM); 81% (active) in assay [6] (setting [7]); 99% (active) in assay [6] (setting [8]); 85.8% (active) in assay [6] (at 50.0 µM).
As to `Cc1ccc(SCc2nc3ccccc3c(C)[n+]2[O-])cc1`, the growth inhibition in assay [1] (setting [7]) was 2%; in assay [1] (setting [8]), 86% (active); in assay [1] (at 50.0 µM) it was 32.6%; in assay [2] (setting [7]), 4%; in assay [2] (setting [8]) it was 86% (active); in assay [2] (at 50.0 µM) it was 45.6%. Further, the growth inhibition in assay [3] (setting [7]) was -7%; in assay [3] (setting [8]), 87% (active); in assay [3] (at 50.0 µM) it was 55%; in assay [4] (setting [7]), 0%; in assay [4] (setting [8]) it was 53%; in assay [4] (at 50.0 µM), 38%. The growth inhibition in assay [5] (setting [7]) was -4%; in assay [5] (setting [8]), 76% (active); in assay [5] (at 50.0 µM) it was 55.9%; in assay [6] (setting [7]), -7%; in assay [6] (setting [8]) it was 91% (active); in assay [6] (at 50.0 µM), 56.7%.
As to `Oc1c(Cl)cc(C(c2cc(Cl)c(O)c(Cl)c2)C(c2cc(Cl)c(O)c(Cl)c2)c2cc(Cl)c(O)c(Cl)c2)cc1Cl`, the growth inhibition in assay [1] (setting [7]) was 99% (active); in assay [1] (setting [8]), 98% (active); in assay [1] (at 50.0 µM), 92.5% (active); in assay [2] (setting [7]), 99% (active); in assay [2] (setting [8]), 98% (active); in assay [2] (at 50.0 µM) it was 95.8% (active). For the same compound, the growth inhibition in assay [3] (setting [7]) is 99% (active); in assay [3] (setting [8]), 98% (active); in assay [3] (at 50.0 µM), 42.8%; in assay [4] (setting [7]) it was 98% (active); in assay [4] (setting [8]) it was 98% (active); in assay [4] (at 50.0 µM), 92% (active). Moreover, the growth inhibition was 99% (active) in assay [5] (setting [7]); 98% (active) in assay [5] (setting [8]); 93.9% (active) in assay [5] (at 50.0 µM); 99% (active) in assay [6] (setting [7]); 98% (active) in assay [6] (setting [8]); 96.8% (active) in assay [6] (at 50.0 µM).
For the compound `CC(C)(C)c1ccc2c(c1)CNCCNCc1cc(C(C)(C)C)ccc1OCC1(CO2)COc2ccc(C(C)(C)C)cc2CNCCNCc2cc(C(C)(C)C)ccc2OC1`, the growth inhibition in assay [1] (setting [7]) was 99% (active); in assay [1] (setting [8]), 92% (active); in assay [1] (at 50.0 µM), 89% (active); in assay [2] (setting [7]), 99% (active); in assay [2] (setting [8]) it was 94% (active); in assay [2] (at 50.0 µM), 90% (active). Moreover, the growth inhibition in assay [3] (setting [7]) was 99% (active); in assay [3] (setting [8]), 92% (active); in assay [3] (at 50.0 µM), 92.2% (active); in assay [4] (setting [7]), 99% (active); in assay [4] (setting [8]), 92% (active); in assay [4] (at 50.0 µM) it was 89.5% (active). For the same compound, the growth inhibition in assay [5] (setting [7]) was 98% (active); in assay [5] (setting [8]), 91% (active); in assay [5] (at 50.0 µM), 89% (active); in assay [6] (setting [7]) it was 98% (active); in assay [6] (setting [8]), 92% (active); in assay [6] (at 50.0 µM) it was 88.2% (active).
For the compound `CS(=O)(=O)OCCN(CCOS(C)(=O)=O)c1ccc(C=Nc2cc(Br)c(O)c(Br)c2)c(Cl)c1`, the growth inhibition in assay [1] (setting [7]) is 3%; in assay [1] (setting [8]), 70% (active); in assay [1] (at 50.0 µM) it was 67.7%; in assay [2] (setting [7]) it was 29%; in assay [2] (setting [8]), 39%; in assay [2] (at 50.0 µM), 36.8%. For the same compound, the growth inhibition in assay [3] (setting [7]) was 3%; in assay [3] (setting [8]), 80% (active); in assay [3] (at 50.0 µM) it was 82.5% (active); in assay [4] (setting [7]), 5%; in assay [4] (setting [8]), 45%; in assay [4] (at 50.0 µM) it was 10.2%. Also, the growth inhibition in assay [5] (setting [7]) was -3%; in assay [5] (setting [8]), 96% (active); in assay [5] (at 50.0 µM), 40.3%; in assay [6] (setting [7]) it was 8%; in assay [6] (setting [8]), 91% (active); in assay [6] (at 50.0 µM), 85.8% (active).
As for `Cn1c(Sc2ccc(-c3cccnc3)n2C)ccc1-c1cccnc1`, the growth inhibition in assay [1] (setting [7]) was 11%; in assay [1] (setting [8]) it was 91% (active); in assay [1] (at 50.0 µM), 97.8% (active); in assay [2] (setting [7]), -12%; in assay [2] (setting [8]) it was 92% (active); in assay [2] (at 50.0 µM) it was 98.7% (active). In addition, the growth inhibition in assay [3] (setting [7]) was -7%; in assay [3] (setting [8]), 97% (active); in assay [3] (at 50.0 µM), 97.5% (active); in assay [4] (setting [7]), -15%; in assay [4] (setting [8]), 77% (active); in assay [4] (at 50.0 µM) it was 98.1% (active). The growth inhibition is -19% in assay [5] (setting [7]); 96% (active) in assay [5] (setting [8]); 97.8% (active) in assay [5] (at 50.0 µM); -5% in assay [6] (setting [7]); 95% (active) in assay [6] (setting [8]); 97.3% (active) in assay [6] (at 50.0 µM).

The values above are taken from PubChem BioAssay (NCI).
